Records with an inconclusive call do not appear. Unmarked numbers belong to inactive results. Activity calls are given as the source filed them. Calls come from the whole dose curve; as a rule, active = well fitted activation curve with a large enough effect; inconclusive = small, poorly fitted or top-dose-only effect; inactive = flat fitted curve, though single readings scatter.
Test: qHTS assay to identify small molecule phospholipidosis (PLD) inducers (AID 1259344)
Conditions: HepG2 phospholipidosis, LipidTOX Red imaging, 24 h; series mostly up to 38.3 µM; PLD induction: at the top concentration
Procedure, shortened: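 Quantitative HTS in HepG2: compound plus LipidTOX Red dye for 24 h, paraformaldehyde fixation with Hoechst 33342, widefield high-content imaging; amiodarone as positive and DMSO as negative control.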
% is set by controls: 0 for no effect and ±100 for the full control effect.

Compound | PLD induction | Potency
CC1=C(/C=C/C(C)=C/C=C/C(C)=C/C=C/C=C(C)/C=C/C=C(C)/C=C/C2=C(C)CCCC2(C)C)C(C)(C)CCC1 | 0.0985% | 
Nc1ccc(N)c([N+](=O)[O-])c1 | -6.91% [at 78.4 µM] | 
CCN(CC)CCn1c(=O)c(Cc2ccc(OC)cc2)nc2ccccc21 | 1.39% [at 7.66 µM] | 
O=C(O)c1ccccc1[O-].O=C(O)c1ccccc1[O-].[Zn+2] | -2.38% | 
C=CC(N)CCC(=O)O (stereo not given) | 1.01% | 
CCCCCCCC[N+](C)(C)CCCCCCCC |  | inactive
CCc1ncnc2cc(OC)c(OC)cc12 | -0.157% | 
CN[C@@H]1[C@@H](O[C@H]2O[C@H](CO)[C@@H](N)[C@H](O)[C@H]2O)O[C@H]2C[C@@H](N)[C@@H](O[C@H]3[C@H](O)[C@@H](O)[C@H](N)C[C@@H]3N)O[C@@H]2[C@@H]1O | -1.15% [at 15.5 µM] | 
O=C(O)c1cc(=O)c2c3nc4ccccc4oc-3cc(=O)c2[nH]1 | -1.09% | 
Cc1cn([C@H]2C[C@H](O)[C@@H](CO)O2)c(=O)[nH]c1=O | 0.288% | 
NCC[C@H](O)C(=O)N[C@@H]1C[C@H](N)[C@@H](O[C@H]2O[C@H](CN)CC[C@H]2N)[C@H](O)[C@H]1O[C@H]1O[C@H](CO)[C@@H](O)[C@H](N)[C@H]1O | 0.0613% | 
C=C1[C@@H]2CC[C@@H](C2)C1(C)C | 2.78% | 
O=C(O)[C@H]1CN(C/C=C/P(=O)(O)O)CCN1 | 0.469% | 
O=C1c2c(O)cccc2[C@H]([C@@H]2O[C@H](CO)[C@@H](O)[C@H](O)[C@H]2O)c2cc(CO)cc(O)c21 |  | inactive
C[C@H](O)CN(C)C | -0.434% | 

Reference: PubChem BioAssay (Tox21)
